This note sets out measurements from publication PMC5540273 (PLoS ONE, 2017).

Some test systems named below: CSK; CSNK1A1L; CSNK1A1; CSNK1D; CSNK1E; CSNK1G1; CSNK1G2; CSNK1G3; CSNK2A1; CSNK2A2; DAPK1; DAPK2; DAPK3; DDR1; DDR2.
Settings in all cases: concentration: 1 μM, replicates: in singlicate; n = 1
In the next test the test system is T1, CTK.
T1 construct: gene MATK

The subject of a further test is T2, DCAMKL1.
T2 construct: gene DCLK1

A further test relates to T3, DCAMKL2.
T3 construct: gene DCLK2

A further test concerns T4, DCAMKL3.
T4 construct: gene DCLK3

The next test concerns T5, DLK.
T5 construct: gene MAP3K12
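Further: KINOMEscan kinase panel screen.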

For the molecule `COc1cccc(NC(=O)Nc2ccc(C)c(-c3ccc(C(=O)Nc4ccncc4)cc3)c2)c1` [GSK1398474], the “%Inh” value in the test with CSK stood at 0%; in the test with CSNK1A1L, 0%; in the test with CSNK1A1 it was 0%; with CSNK1D, 31%; in the test on CSNK1E, 42%; in the test with CSNK1G1 it was 8%. The “%Inh” value worked out at 25% in the test on CSNK1G2; 34% with CSNK1G3; 0% in the test with CSNK2A1; 10% with CSNK2A2; 0% with CTK; 28% in the test with DAPK1. Further, the “%Inh” value with DAPK2 is recorded as 8%; in the test on DAPK3, 0%; with DCAMKL1 it was 1%; with DCAMKL2 it was 7%; in the test on DCAMKL3, 0%; in the test on DDR1 it was 94.2%. The “%Inh” value is 36% with DDR2 and 6% in the test on DLK.
On to `CC(C)c1ccc(O)cc1Nc1ccnc2ccc(C(F)(F)F)cc12` [GW482059], for which the “%Inh” value in the test with CSK is listed as 0%; in the test on CSNK1A1L it was 11%; with CSNK1A1 it was 0%; with CSNK1D, 0%; in the test on CSNK1E it was 0%; in the test with CSNK1G1 it was 0%. Further, the “%Inh” value was found to be 0% with CSNK1G2; 9% in the test with CSNK1G3; 7% in the test on CSNK2A1; 0% in the test with CSNK2A2; 8% in the test on CTK; 5% in the test on DAPK1. In addition, the “%Inh” value in the test on DAPK2 was found to be 0%; in the test on DAPK3 it was 0%; in the test with DCAMKL1 it was 0%; in the test on DCAMKL2, 0%; in the test with DCAMKL3, 0%; in the test with DDR1, 18%. For the same molecule, the “%Inh” value with DDR2 was 0%; with DLK, 17%.
In the case of `Cc1ccc(NC(=O)c2ccc(Cl)cc2)cc1-c1ccc(C(=O)Nc2ccncc2)cc1` [GSK1398467], the “%Inh” value in the test with CSK was determined as 0%; in the test on CSNK1A1L, 14%; in the test on CSNK1A1, 0%; in the test with CSNK1D it was 18%; in the test on CSNK1E, 11%; in the test with CSNK1G1, 8%. For the same molecule, the “%Inh” value is 9% in the test with CSNK1G2; 22% in the test with CSNK1G3; 0% with CSNK2A1; 0% in the test with CSNK2A2; 0% in the test with CTK; 12% in the test with DAPK1. Moreover, the “%Inh” value in the test with DAPK2 came to 0%; in the test on DAPK3, 34%; with DCAMKL1 it was 3%; with DCAMKL2, 0%; in the test on DCAMKL3, 0%; in the test on DDR1, 89%. Also, the “%Inh” value stood at 36% with DDR2 and 0% with DLK.
Turning to `c1ccc(-c2ccnc3[nH]ccc23)cc1` [SB-693578], the “%Inh” value is listed as 0% with CSK; 20% in the test with CSNK1A1L; 0% in the test on CSNK1A1; 1% with CSNK1D; 42% in the test with CSNK1E; 90.3% in the test on CSNK1G1. Moreover, the “%Inh” value in the test with CSNK1G2 is recorded as 0%; with CSNK1G3, 5%; in the test with CSNK2A1 it was 0%; with CSNK2A2 it was 0%; in the test on CTK, 0%; in the test with DAPK1 it was 0%. Also, the “%Inh” value is 0% in the test on DAPK2; 19% in the test with DAPK3; 16% with DCAMKL1; 0% in the test with DCAMKL2; 0% in the test on DCAMKL3; 23% in the test with DDR1. The “%Inh” value was determined as 26% in the test with DDR2 and 37% in the test on DLK.
With `O=c1cc(N2CCOCC2)nc2n(Cc3ccccc3F)ccn12` [GSK2297428], the “%Inh” value was 0% with CSK; 0% with CSNK1A1L; 28% in the test with CSNK1A1; 25% with CSNK1D; 33% in the test on CSNK1E; 9% with CSNK1G1. The “%Inh” value in the test with CSNK1G2 came to 0%; in the test with CSNK1G3, 28%; with CSNK2A1, 0%; in the test on CSNK2A2 it was 0%; in the test on CTK, 0%; in the test with DAPK1 it was 0%. Further, the “%Inh” value with DAPK2 is 0%; in the test with DAPK3, 13%; with DCAMKL1 it was 57%; with DCAMKL2, 0%; in the test on DCAMKL3 it was 3%; in the test on DDR1, 10%. Further, the “%Inh” value in the test on DDR2 and in the test on DLK was 0% in each case.
Regarding `CNc1cc(-c2ccc3c(N)n[nH]c3c2)nc(N)n1` [GSK2224810], the “%Inh” value with CSK was found to be 4%; in the test with CSNK1A1L it was 0%; in the test with CSNK1A1, 8%; in the test on CSNK1D it was 9%; in the test with CSNK1E it was 12%; in the test on CSNK1G1, 7%. Also, the “%Inh” value in the test on CSNK1G2 is reported as 0%; in the test with CSNK1G3, 28%; in the test on CSNK2A1 it was 19%; in the test with CSNK2A2 it was 22%; with CTK, 0%; in the test on DAPK1, 18%. Also, the “%Inh” value with DAPK2 was found to be 17%; in the test on DAPK3, 37%; in the test with DCAMKL1, 16%; with DCAMKL2, 0%; with DCAMKL3, 28%; with DDR1 it was 0%. The figures for the “%Inh” value in the test on DDR2 and with DLK were 13% and 29%, respectively.
Regarding `COc1cc2ncnc(Nc3cccc(Br)c3)c2cc1OC.Cl` [GI230329], the “%Inh” value with CSK was 0%; with CSNK1A1L, 10%; in the test on CSNK1A1 it was 0%; in the test with CSNK1D it was 0%; in the test on CSNK1E, 31%; in the test on CSNK1G1, 12%. In addition, the “%Inh” value in the test on CSNK1G2 turned out to be 0%; in the test with CSNK1G3, 26%; with CSNK2A1 it was 8%; with CSNK2A2 it was 0%; with CTK it was 0%; in the test on DAPK1, 0%. Also, the “%Inh” value was found to be 0% in the test with DAPK2; 9% in the test on DAPK3; 25% in the test on DCAMKL1; 0% with DCAMKL2; 10% in the test with DCAMKL3; 63% with DDR1. The “%Inh” value was 43% with DDR2 and 39% in the test on DLK.
Consider `COc1ccc(Nc2nccc(N3CCC(NC(=O)C(C)c4ccc(Cl)cc4)CC3)n2)cc1` (stereo not drawn) [GSK1379812], for which the “%Inh” value in the test with CSK is given as 0%; in the test on CSNK1A1L, 0%; in the test on CSNK1A1, 0%; in the test with CSNK1D it was 18%; in the test with CSNK1E it was 35%; in the test on CSNK1G1 it was 7%. For the same molecule, the “%Inh” value is reported as 0% in the test with CSNK1G2; 19% in the test on CSNK1G3; 0% with CSNK2A1; 21% with CSNK2A2; 0% in the test on CTK; 3% with DAPK1. Besides, the “%Inh” value came out at 20% with DAPK2; 10% in the test on DAPK3; 6% in the test with DCAMKL1; 0% in the test with DCAMKL2; 0% with DCAMKL3; 0% in the test with DDR1. Moreover, the results for the “%Inh” value in the test with DDR2 and in the test on DLK were 4% and 0%, respectively.
On to `Cc1ccc(NC(=O)Nc2ccc(Cl)c(C(F)(F)F)c2)cc1-c1ccc(C(=O)Nc2ccncc2)cc1` [GSK1398470], for which the “%Inh” value in the test on CSK is given as 0%; with CSNK1A1L, 9%; in the test with CSNK1A1 it was 22%; with CSNK1D, 7%; in the test with CSNK1E it was 7%; with CSNK1G1 it was 11%. Besides, the “%Inh” value was 24% with CSNK1G2; 21% with CSNK1G3; 21% with CSNK2A1; 0% in the test on CSNK2A2; 0% in the test on CTK; 8% with DAPK1. For the same molecule, the “%Inh” value with DAPK2 stood at 21%; in the test with DAPK3, 0%; with DCAMKL1, 0%; in the test with DCAMKL2, 11%; with DCAMKL3, 5%; in the test on DDR1, 97.3%. The results for the “%Inh” value with DDR2 and in the test on DLK were 63% and 0%, respectively.
